Among the data in PubChem BioAssay AID1481 (The Scripps Research Institute Molecular Screening Center, 2009) are inhibition values, retold here.

Molecules are shown by their SMILES. Hit rate of the full screen: of about 220,000 compounds, about 920 (0.42%) were called active. This is one part of a sample in which actives are shown more often than they occur. A number with no mark means an inactive call. Rule as the data show it: active = inhibition above about 15%; inactive = the rest.

Broadly, the inhibition is the change of the read-out against control, counted positive when it falls.

The assay deals with Transitional endoplasmic reticulum ATPase (Homo sapiens) (UniProt P55072). Put plainly: inhibitors of human p97 ATPase, primary screen, biochemical (AID 1481).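 Also: 0% = DMSO vehicle and 100% = wells lacking enzyme.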 The conditions noted are these: recombinant p97 ATPase, Kinase-Glo ATP luminescence, 3 h; at 8 µM; hits give high values. Background: Kinase-Glo reads ATP consumption through a luciferase reaction.
Transitional endoplasmic reticulum ATPase (Homo sapiens), sequence (P55072 whole entry, looked up): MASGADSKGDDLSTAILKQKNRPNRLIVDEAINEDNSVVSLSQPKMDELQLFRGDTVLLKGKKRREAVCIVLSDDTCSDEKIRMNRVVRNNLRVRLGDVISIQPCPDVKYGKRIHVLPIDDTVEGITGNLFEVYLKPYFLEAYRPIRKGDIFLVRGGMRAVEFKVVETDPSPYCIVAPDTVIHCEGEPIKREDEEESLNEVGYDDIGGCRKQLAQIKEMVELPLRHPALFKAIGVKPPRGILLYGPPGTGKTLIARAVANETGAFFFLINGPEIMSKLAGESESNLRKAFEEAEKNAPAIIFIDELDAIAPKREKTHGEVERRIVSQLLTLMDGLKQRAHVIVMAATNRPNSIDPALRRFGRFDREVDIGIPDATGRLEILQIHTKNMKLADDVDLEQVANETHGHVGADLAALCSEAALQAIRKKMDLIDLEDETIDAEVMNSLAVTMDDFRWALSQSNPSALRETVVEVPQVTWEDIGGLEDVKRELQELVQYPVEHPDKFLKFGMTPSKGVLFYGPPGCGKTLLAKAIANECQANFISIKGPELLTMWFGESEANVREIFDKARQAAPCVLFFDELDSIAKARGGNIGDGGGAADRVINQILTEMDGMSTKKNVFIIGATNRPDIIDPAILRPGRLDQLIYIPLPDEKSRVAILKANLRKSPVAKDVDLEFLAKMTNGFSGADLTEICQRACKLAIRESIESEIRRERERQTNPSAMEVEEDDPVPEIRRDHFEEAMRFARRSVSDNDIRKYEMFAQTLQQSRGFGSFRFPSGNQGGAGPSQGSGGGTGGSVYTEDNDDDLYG
As to `C=CCn1c(=S)[nH]c2scc(-c3ccco3)c2c1=O`, the inhibition is 15.2% (active).

In the case of `COc1ccccc1CNC(=O)Cn1c(=O)oc2cc(Cl)ccc21`, the inhibition is -2.55%.

On to `Cc1cc(C)n2nc(C(=O)NC(C)(C)C)nc2n1`, for which the inhibition is -8.48%.

With `Cc1ccc(S(=O)(=O)CC(=O)Nc2c(C)n(C)n(-c3ccccc3)c2=O)cc1`, the inhibition is 0.73%.

As for `CCOC(=O)CCCN1CC(O)=C(c2nc3ccccc3s2)C1=N`, the inhibition is -8.77%.

`COc1ccc(CCNS(=O)(=O)c2ccc(Cl)s2)cc1OC`: the inhibition was -7.85%.

As for `CCCCN1C(=O)/C(=C/C=C2/C=Cc3ccccc3N2CC)SC1=S`, the inhibition is 6.25%.

For `O=S(=O)(Cc1ccccc1)c1nc2ccccc2n1Cc1ccccn1`, the inhibition was 2.46%.

Take `N#CC1=C(N)Oc2n[nH]c(CSc3ccccc3)c2C12C(=O)Nc1ccccc12` (stereo unspecified): the inhibition is 7.12%.

Regarding `O=C(CN1CCCCC1)Nc1ccccc1Cl`, the inhibition was -2.65%.

For `N=C1C(c2nc3ccccc3s2)=C(O)CN1NC(=O)c1ccc([N+](=O)[O-])cc1`, the inhibition was 28.3% (active).

As to `Cc1cc(C)c2cc(CN(Cc3cccs3)Cc3nnnn3CC3CCCO3)c(=O)[nH]c2c1` (stereo unspecified), the inhibition is -6.18%.

As for `O=C(CSC1=Nc2ccccc2C2=NC(CC(=O)NCc3ccco3)C(=O)N12)NCc1ccco1` (stereo unspecified), the inhibition was 2.33%.

Take `O=C(N/N=C/c1sc(N2CCCCC2)nc1-c1cccs1)c1cccnc1`: the inhibition is -2.01%.

Turning to `CC(CC(=O)Nc1ccccc1)n1ccnc1` (stereo unspecified), the inhibition was -4.72%.

Turning to `COc1ccc(NC(=S)Nc2ccccc2Cl)cn1`, the inhibition is 2.95%.

As for `[O-][n+]1onc2c1CCc1[nH]c(-c3ccccc3)nc1-2`, the inhibition was 37.3% (active).

In the case of `COc1ccc(CC(=O)NCC(=O)N/N=C/c2cc(Br)ccc2OC)cc1`, the inhibition is -3.65%.

On to `CCCc1nc2c(c(=O)c3ccccc3n2C)c(=O)n1-c1cc(C)cc(C)c1`, for which the inhibition was 1.03%.

With `O=C(CN1CCN(c2ccc(O)cc2)CC1)Nc1cc(S(=O)(=O)N2CCOCC2)ccc1Cl`, the inhibition is 6.43%.

As to `Nc1ccccc1Sc1ccc(C(F)(F)F)cc1[N+](=O)[O-]`, the inhibition is -3.21%.

Take `O=C(Nc1ccc2c(c1)OCCO2)C(c1ccc(F)cc1)N1CCCCC1` (stereo unspecified): the inhibition is -0.16%.

Regarding `CC(=O)NC1C(OCc2ccccc2)OC(COC(C)=O)C(OC(C)=O)C1OC(C)=O` (stereo unspecified), the inhibition is 1.05%.

As to `Clc1ccc(C2=CSC3=Nc4cccc5cccc(c45)N23)cc1`, the inhibition was 33% (active).

Take `NC(=O)Cc1ccc2c(c1)[nH]c1ccccc12`: the inhibition was 2.82%.

Consider `O=C(CCl)N(Cc1cccc([N+](=O)[O-])c1)c1cccc(Cl)c1`, for which the inhibition is -3.6%.

Turning to `COc1ccccc1N1CC(O)=C(c2nc3ccccc3s2)C1=N`, the inhibition is 6.21%.

`Brc1ccc(-c2csc(N/N=C/c3cccnc3)n2)cc1`: the inhibition is 0.38%.

On to `O=C1N=C(N2CCc3ccccc3C2)S/C1=C\c1ccc(O)cc1`, for which the inhibition is 0.81%.

As to `CN1CCC(=NNC(=O)c2ccc(N(Cc3ccc(Cl)cc3)S(C)(=O)=O)cc2)CC1`, the inhibition was -1.22%.

As for `COc1ccccc1-n1c(SCC(=O)O)nc2sc3c(c2c1=O)CCC3`, the inhibition was -1.29%.

`O=C(/C=C/Nc1ccc(S(=O)(=O)Nc2cnc3ccccc3n2)cc1)c1cccnc1`: the inhibition is 1.02%.

Regarding `Cc1ccc2nc(-c3ccc(NC(=O)c4cccnc4)cc3)oc2c1`, the inhibition is -7.59%.

On to `CCSc1nc(-c2ccc(OC)cc2)cc(-c2ccc(OC)cc2)c1C#N`, for which the inhibition was 0.73%.

As for `NC(=O)c1ccc(NC(=O)COC(=O)c2c3c(nc4ccccc24)/C(=C\c2ccc4c(c2)OCO4)CCC3)cc1`, the inhibition is 21.3% (active).

Take `O=C(OCC1O[C@@H](OC(=O)c2cc(O)c(O)c(O)c2)[C@@H](OC(=O)c2cc(O)c(O)c(O)c2)[C@@H](OC(=O)c2cc(O)c(O)c(O)c2)[C@@H]1OC(=O)c1cc(O)c(O)c(O)c1)c1cc(O)c(O)c(O)c1` (stereo partly specified): the inhibition was 67% (active).

As to `COc1ccnc(Oc2ccccc2)c1-c1ncn[nH]1`, the inhibition was 2.16%.

Turning to `CN(C)c1ccc(/C=C/C(=O)c2ccc(C(C)(C)C)cc2)cc1[N+](=O)[O-]`, the inhibition is 3.04%.

For `Nc1nnnn1/N=C/c1cc([N+](=O)[O-])ccc1O`, the inhibition was 1.03%.

As to `C=CCn1c(N)c(S(=O)(=O)c2cccs2)c2nc3ccccc3nc21`, the inhibition is 6.58%.

Regarding `C=CCn1c(SCc2csc(C)n2)nc2scc(-c3ccc(C)o3)c2c1=O`, the inhibition is 3.29%.

Turning to `CC(=O)c1cccc(-n2nnnc2SCC(=O)NNC(=O)C2CCCCC2)c1`, the inhibition is -0.28%.

As to `C/C(=N/NC(=S)Nc1ccccc1)c1ccc2c(c1)OCO2`, the inhibition is 2.26%.

In the case of `COc1ccc([N+](=O)[O-])cc1N(CC(O)CN(CC(C)C)CC(C)C)S(=O)(=O)c1ccc(C)cc1` (stereo unspecified), the inhibition is -15%.

`Cn1cccc1/C=N/NC(=O)CNc1cccc2ccccc12`: the inhibition was 3.45%.

Take `C=CCc1cccc2cc(C(=O)NC3CCCC3)c(=O)oc12`: the inhibition was 1.22%.

Turning to `Cc1cccc(NC(=O)c2ccc([N+](=O)[O-])o2)c1`, the inhibition is 0.75%.

Regarding `CCOC(=O)c1nnn(-c2nc(OC)nc(N(C)C)n2)c1-c1ccccc1`, the inhibition was -0.37%.

As for `O=[N+]([O-])c1cc([N+](=O)[O-])c2cccnc2c1O`, the inhibition was -0.5%.

On to `CC(C)Sc1nnc([C@H](Cc2ccccc2)NC(=O)OC(C)(C)C)o1`, for which the inhibition is -6.35%.

For `Cc1ccc(Cn2c(SCC(=O)N/N=C/c3ccccc3OCC(=O)O)nc3ccccc32)cc1`, the inhibition is -13.9%.

Regarding `Cc1nc2cccnc2nc1C`, the inhibition is 5.4%.

For `CN(C)c1ccc(NC(=O)CSc2n[nH]c(-c3ccco3)n2)cc1`, the inhibition was -3.13%.

Turning to `O=C(/C=C/c1ccc(N2CCOCC2)cc1)c1ccccc1`, the inhibition was 3.1%.

Take `N#Cc1ccsc1NC(=O)CN1CCN(S(=O)(=O)c2cc(Cl)ccc2Cl)CC1`: the inhibition was 1.72%.

With `CCC(C)NC(=O)CSC1=Nc2ccccc2C2=NC(CCC(=O)NCc3ccco3)C(=O)N12` (stereo unspecified), the inhibition was 18.7% (active).

For the compound `CS(=O)(=O)N1CCC(C(=O)N2CCN(c3ccccc3)CC2)CC1`, the inhibition is 1.55%.

With `C=CCn1c(N)c(C(=O)OCC(C)C)c2nc3ccccc3nc21`, the inhibition was 21.5% (active).

Consider `COc1cc(C(=O)Nn2c(O)c(C3=c4ccccc4=NC3=O)sc2=S)ccc1O`, for which the inhibition is 4.86%.

Consider `COCC(C)OC(=O)c1c(N)n(CCCN2CCOCC2)c2nc3ccccc3nc12` (stereo unspecified), for which the inhibition is 4.25%.

`CC(Sc1cccc[n+]1[O-])C(=O)Nc1cccc(S(=O)(=O)N2CCOCC2)c1` (stereo unspecified): the inhibition is 4.59%.

For the compound `Cc1cc(C)c2c(n1)nn1c(-n3ccnc3)cc(C)nc21`, the inhibition is 31.7% (active).

Regarding `Cc1cc(C)c2c(n1)nn1c(N3CCOCC3)cc(C)nc21`, the inhibition was 5.86%.

As for `CCOc1c(Br)cc(/C=C2\C(=O)N(CCC#N)N=C2C)cc1OC`, the inhibition is 26.9% (active).

As for `C=CCNC(=S)NNC(=O)c1cc(Cl)ccc1OC`, the inhibition is 2.04%.

For the compound `S=C(Cc1ccc(Cl)cc1)N1CCOCC1`, the inhibition was -3.61%.

With `COC(=O)CNc1nc(Cl)nc(N2CCC(C)CC2)n1`, the inhibition was -3.6%.

As to `COc1cc(/C=C2/C(=O)NN(c3ccc(F)cc3)C2=O)cc([N+](=O)[O-])c1O`, the inhibition is 6.04%.

Regarding `CCN1C(=O)/C(=c2\s/c(=C3\Sc4ccccc4N3C)c(=O)n2C)N(C)C1=S`, the inhibition was 2.09%.

As to `CCc1nc2sc3c(Cl)ncnc3c2c2c1CCCC2`, the inhibition is 6.87%.

As to `COc1ccc(-c2cc(-c3ccc(N)cc3)nc(N)c2C#N)cc1OC`, the inhibition is 18.6% (active).

In the case of `O=C(Nc1nnc(Cc2ccccc2)s1)c1cnccn1`, the inhibition is 1.61%.

For the compound `C#CCOCCOCCOCCNc1nc(N2CCN(C(=O)C(Cc3ccc(O)cc3)n3cc(C(N)CC(C)C)nn3)CC2)nc(N2CCN(C(=O)C(Cc3ccc(O)cc3)n3cc(C(N)C(C)CC)nn3)CC2)n1` (stereo unspecified), the inhibition was 14.7% (active).

With `CC1CCCN(C(C(=O)Nc2ccc(C(C)C)cc2)c2ccc3c(c2)OCO3)C1` (stereo unspecified), the inhibition is 15.3% (active).

With `COc1cc(S(=O)(=O)N2CCOCC2)ccc1NC(=O)COc1ccc(N(C)S(=O)(=O)c2ccc(C)cc2)cc1`, the inhibition is 10.4%.

Consider `CC(NC(=S)Nc1ccc(S(N)(=O)=O)cc1)c1ccc2c(c1)OCO2` (stereo unspecified), for which the inhibition was 0.42%.

As for `COc1ccc2c(c1)CCc1cn3ncc(C#N)c3nc1-2`, the inhibition is 7.2%.

Regarding `O=C(Nc1nnc(CCN2CCCCC2)s1)c1cccc(Cl)c1`, the inhibition was 2.22%.

As for `Cc1[nH][nH]c(=O)c1C(c1ccc2c(c1)OCO2)c1c(C)[nH][nH]c1=O`, the inhibition is -1.45%.

For `Cc1cc(C)c(NC(=O)CN2C(=O)NC(Cc3ccccc3)C2=O)c(C)c1` (stereo unspecified), the inhibition was -0.65%.

As for `CC(C)/C=N/NC(=O)c1cc(Br)ccc1O`, the inhibition is -3.39%.

With `Cc1ccccc1Nc1c(-c2ccccc2)nc2ncccn12`, the inhibition was 4.55%.

Regarding `CC(=O)N1CCc2cc(Br)cc(S(=O)(=O)CCC(=O)Nc3c(C)n(C)n(-c4ccccc4)c3=O)c21`, the inhibition is 16.1% (active).

Consider `Cc1ccc2c(c1)NCC(C(=O)NC1CCC(C)CC1)O2` (stereo unspecified), for which the inhibition was 18.4% (active).

In the case of `C=CCNC(=O)CSc1nc2scc(-c3ccco3)c2c(=O)n1CC=C`, the inhibition was 6.86%.

As for `O=C(C1=C(O)C(=O)N(CCOCCO)C1c1ccccn1)c1cccs1` (stereo unspecified), the inhibition was 2.8%.

As for `CCOC(=O)N1CCC(c2cc(=O)n(-c3ccccc3)[nH]2)CC1`, the inhibition was 23% (active).

As to `COc1ccc(NC(=O)/C(Cl)=C(/Cl)S(=O)Cc2ccc(C)cc2)cn1` (stereo unspecified), the inhibition is 10.7%.

`C/C(CCc1ccccc1)=N\NC(=O)c1ccc(CN2CCOCC2)cc1`: the inhibition is 6.17%.

For the compound `Cc1ccccc1-n1c(C)cc(/C=C2\NC(=O)NC2=O)c1C`, the inhibition was -1.59%.

For the compound `CN(C)C=NC(=O)c1cccn1-c1ncc(C(F)(F)F)cc1Cl`, the inhibition was -5.69%.

Regarding `NC(N)=N/N=C/c1ccc(OCc2ccc(Cl)cc2Cl)cc1`, the inhibition was 17.6% (active).

As to `N#Cc1c(-c2ccc(F)cc2)nc(-c2ccccc2)[nH]c1=O`, the inhibition was 1.67%.

With `Oc1c(Cl)cc(Cl)c(Cl)c1Cc1c(O)c(Cl)cc(Cl)c1Cl`, the inhibition is 31.6% (active).

For `Nc1nc(SCC(=O)NN(c2ccccc2)c2ccccc2)n[nH]1`, the inhibition is -5.25%.

Regarding `CSc1ccccc1NC(=O)CN(C)CC(=O)Nc1cccc(Br)c1`, the inhibition is -6.18%.
